# According to the supplement of paper PMC4022240:
# ± gives the standard deviation.
# T1: HaloTag-ATRX ADD domain (163-292)
# T1 chain: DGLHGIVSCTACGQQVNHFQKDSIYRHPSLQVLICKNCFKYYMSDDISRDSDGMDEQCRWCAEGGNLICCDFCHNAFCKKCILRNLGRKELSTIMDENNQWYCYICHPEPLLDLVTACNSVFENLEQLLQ
# B1: H3 1-13 A Rme2a T K Q T A R Kme S T G G (peptide)
# chain: ARTKQTARKSTGG
# B2: H3 1-13 A Rme2a T K Q T A R Kme2 S T G G (peptide)
# chain: ARTKQTARKSTGG
# B3: H3 1-13 A Rme2a T K Q T A R Kme3 S T G G (peptide)
# chain: ARTKQTARKSTGG
# B4: H3 1-13 A Rme2a Tph K Q T A R K S T G G (peptide)
# chain: ARTKQTARKSTGG
# B5: H3 1-13 A Rme2a T K Q Tph A R K S T G G (peptide)
# chain: ARTKQTARKSTGG
# B6: H3 1-13 A Rme2a T K Q T A R K S T G G (peptide)
# chain: ARTKQTARKSTGG
# B7: H3 1-13 A Rme2s T Kac Q T A R K S T G G (peptide)
# chain: ARTKQTARKSTGG
# B8: H3 1-13 A Rme2s T Kme Q T A R K S T G G (peptide)
# chain: ARTKQTARKSTGG
# B9: H3 1-13 A Rme2s T Kme2 Q T A R K S T G (peptide)
# chain: ARTKQTARKSTG
# B10: H3 1-13 A Rme2s T Kme3 Q T A R K S T G G (peptide)
# chain: ARTKQTARKSTGG
# Columns and labels:
# Assay in all cases: peptide microarray binding signal (635 nm), min-max normalized on array (fraction of array maximum); higher = stronger binding
# Conditions in all cases: peptide region: H3 1-13
# [1] = biological target: T1, HaloTag-ATRX ADD domain (163-292)
# Experimental: (§1)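 Histone 13-mer peptides were synthesized as cellulose conjugates with a C-terminal 20-atom PEG linker and printed in triplicate on nitrocellulose. The sequence given is the unmodified backbone; PTMs (Kme1/2/3, Kac, Sph/Tph, Rme/Rme2a/Rme2s, Rcit) are listed in the label and the 'peptide modifications' condition. Slides were probed at 4 °C for 1 h with biotin-labelled (HQ)5-HaloTag reader fusions (ATRX-ADD, ING2-PHD) then streptavidin-Alexa647, or with rabbit histone antibodies then anti-rabbit Alexa647. The mean 635 nm signal of the triplicate spots was scaled 0-1 between the lowest and highest values on each array.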
# [2] = biological target: HaloTag-ING2 PHD (mouse Ing2 200-280)
# Experimental: as §1
# [3] = biological target: anti-H3K4me3 antibody ab8580
# Experimental: as §1
# [4] = biological target: anti-H3K9me3 antibody ab8898
# Experimental: as §1
# [5] = peptide modifications: H3R2me2a H3K9me1, binder concentration: 1:2,000 dilution
# [6] = peptide modifications: H3R2me2a H3K9me1, binder concentration: 1:10,000 dilution
# [7] = peptide modifications: H3R2me2a H3K9me2, binder concentration: 1:2,000 dilution
# [8] = peptide modifications: H3R2me2a H3K9me2, binder concentration: 1:10,000 dilution
# [9] = peptide modifications: H3R2me2a H3K9me3, binder concentration: 1:2,000 dilution
# [10] = peptide modifications: H3R2me2a H3K9me3, binder concentration: 1:10,000 dilution
# [11] = peptide modifications: H3R2me2a H3T3ph, binder concentration: 1:2,000 dilution
# [12] = peptide modifications: H3R2me2a H3T3ph, binder concentration: 1:10,000 dilution
# [13] = peptide modifications: H3R2me2a H3T6ph, binder concentration: 1:2,000 dilution
# [14] = peptide modifications: H3R2me2a H3T6ph, binder concentration: 1:10,000 dilution
# [15] = peptide modifications: H3R2me2a, binder concentration: 1:2,000 dilution
# [16] = peptide modifications: H3R2me2a, binder concentration: 1:10,000 dilution
# [17] = peptide modifications: H3R2me2s H3K4ac, binder concentration: 1:2,000 dilution
# [18] = peptide modifications: H3R2me2s H3K4ac, binder concentration: 1:10,000 dilution
# [19] = peptide modifications: H3R2me2s H3K4me1, binder concentration: 1:2,000 dilution
# [20] = peptide modifications: H3R2me2s H3K4me1, binder concentration: 1:10,000 dilution
# [21] = peptide modifications: H3R2me2s H3K4me2, binder concentration: 1:2,000 dilution
# [22] = peptide modifications: H3R2me2s H3K4me2, binder concentration: 1:10,000 dilution
# [23] = peptide modifications: H3R2me2s H3K4me3, binder concentration: 1:2,000 dilution
# [24] = peptide modifications: H3R2me2s H3K4me3, binder concentration: 1:10,000 dilution
binder,measurement,setting,value
B1,peptide microarray binding signal,"[1]; peptide modifications: H3R2me2a H3K9me1, binder concentration: 50 nM",0.0646 ± 0.0083
same,peptide microarray binding signal,"[1]; peptide modifications: H3R2me2a H3K9me1, binder concentration: 500 nM",0.138 ± 0.008
same,peptide microarray binding signal,"[2]; peptide modifications: H3R2me2a H3K9me1, binder concentration: 10 nM",0.0387 ± 0.0036
same,peptide microarray binding signal,"[2]; peptide modifications: H3R2me2a H3K9me1, binder concentration: 100 nM",0.0709 ± 0.014
same,peptide microarray binding signal,[3]; [5],0.0175 ± 0.0013
same,peptide microarray binding signal,[3]; [6],0.0118 ± 0.0015
same,peptide microarray binding signal,[4]; [5],0.00838 ± 0.0011
same,peptide microarray binding signal,[4]; [6],0.00675 ± 0.00044
B2,peptide microarray binding signal,"[1]; peptide modifications: H3R2me2a H3K9me2, binder concentration: 50 nM",0.169 ± 0.018
same,peptide microarray binding signal,"[1]; peptide modifications: H3R2me2a H3K9me2, binder concentration: 500 nM",0.197 ± 0.0079
same,peptide microarray binding signal,"[2]; peptide modifications: H3R2me2a H3K9me2, binder concentration: 10 nM",0.06 ± 0.00075
same,peptide microarray binding signal,"[2]; peptide modifications: H3R2me2a H3K9me2, binder concentration: 100 nM",0.0848 ± 0.012
same,peptide microarray binding signal,[3]; [7],0.0133 ± 0.0025
same,peptide microarray binding signal,[3]; [8],0.0229 ± 0.0084
same,peptide microarray binding signal,[4]; [7],0.0303 ± 0.0053
same,peptide microarray binding signal,[4]; [8],0.0191 ± 0.0015
B3,peptide microarray binding signal,"[1]; peptide modifications: H3R2me2a H3K9me3, binder concentration: 50 nM",0.553 ± 0.21
same,peptide microarray binding signal,"[1]; peptide modifications: H3R2me2a H3K9me3, binder concentration: 500 nM",0.325 ± 0.0057
same,peptide microarray binding signal,"[2]; peptide modifications: H3R2me2a H3K9me3, binder concentration: 10 nM",0.0188 ± 0.00063
same,peptide microarray binding signal,"[2]; peptide modifications: H3R2me2a H3K9me3, binder concentration: 100 nM",0.0327 ± 0.0029
same,peptide microarray binding signal,[3]; [9],0.0294 ± 0.003
same,peptide microarray binding signal,[3]; [10],0.0254 ± 0.0048
same,peptide microarray binding signal,[4]; [9],0.328 ± 0.013
same,peptide microarray binding signal,[4]; [10],0.254 ± 0.069
B4,peptide microarray binding signal,"[1]; peptide modifications: H3R2me2a H3T3ph, binder concentration: 50 nM",0.00567 ± 0.00034
same,peptide microarray binding signal,"[1]; peptide modifications: H3R2me2a H3T3ph, binder concentration: 500 nM",0.0135 ± 0.00068
same,peptide microarray binding signal,"[2]; peptide modifications: H3R2me2a H3T3ph, binder concentration: 10 nM",0.00501 ± 0.00013
same,peptide microarray binding signal,"[2]; peptide modifications: H3R2me2a H3T3ph, binder concentration: 100 nM",0.00737 ± 0.00044
same,peptide microarray binding signal,[3]; [11],0.00262 ± 0.00056
same,peptide microarray binding signal,[3]; [12],0.00434 ± 0.00077
same,peptide microarray binding signal,[4]; [11],0.000755 ± 0.00011
same,peptide microarray binding signal,[4]; [12],0.000577 ± 6.2e-06
B5,peptide microarray binding signal,"[1]; peptide modifications: H3R2me2a H3T6ph, binder concentration: 50 nM",0.00602 ± 7.4e-05
same,peptide microarray binding signal,"[1]; peptide modifications: H3R2me2a H3T6ph, binder concentration: 500 nM",0.015 ± 0.0011
same,peptide microarray binding signal,"[2]; peptide modifications: H3R2me2a H3T6ph, binder concentration: 10 nM",0.00549 ± 0.00043
same,peptide microarray binding signal,"[2]; peptide modifications: H3R2me2a H3T6ph, binder concentration: 100 nM",0.00964 ± 0.0013
same,peptide microarray binding signal,[3]; [13],0.00198 ± 0.00026
same,peptide microarray binding signal,[3]; [14],0.0032 ± 0.00025
same,peptide microarray binding signal,[4]; [13],0.00112 ± 3.5e-05
same,peptide microarray binding signal,[4]; [14],0.000923 ± 1.9e-05
B6,peptide microarray binding signal,"[1]; peptide modifications: H3R2me2a, binder concentration: 50 nM",0.0208 ± 0.00057
same,peptide microarray binding signal,"[1]; peptide modifications: H3R2me2a, binder concentration: 500 nM",0.0355 ± 0.025
same,peptide microarray binding signal,"[2]; peptide modifications: H3R2me2a, binder concentration: 10 nM",0.00889 ± 0.00042
same,peptide microarray binding signal,"[2]; peptide modifications: H3R2me2a, binder concentration: 100 nM",0.0186 ± 0.0037
same,peptide microarray binding signal,[3]; [15],0.0031 ± 0.00032
same,peptide microarray binding signal,[3]; [16],0.0016 ± 7.1e-05
same,peptide microarray binding signal,[4]; [15],0.00127 ± 7.4e-05
same,peptide microarray binding signal,[4]; [16],0.000634
B7,peptide microarray binding signal,"[1]; peptide modifications: H3R2me2s H3K4ac, binder concentration: 50 nM",0.0137 ± 0.00038
same,peptide microarray binding signal,"[1]; peptide modifications: H3R2me2s H3K4ac, binder concentration: 500 nM",0.046 ± 0.0095
same,peptide microarray binding signal,"[2]; peptide modifications: H3R2me2s H3K4ac, binder concentration: 10 nM",0.0299 ± 0.0078
same,peptide microarray binding signal,"[2]; peptide modifications: H3R2me2s H3K4ac, binder concentration: 100 nM",0.0957 ± 0.0077
same,peptide microarray binding signal,[3]; [17],0.00993 ± 0.0029
same,peptide microarray binding signal,[3]; [18],0.00651 ± 0.00097
same,peptide microarray binding signal,[4]; [17],0.0137 ± 0.0005
same,peptide microarray binding signal,[4]; [18],0.00617 ± 0.00064
B8,peptide microarray binding signal,"[1]; peptide modifications: H3R2me2s H3K4me1, binder concentration: 50 nM",0.00815 ± 0.00038
same,peptide microarray binding signal,"[1]; peptide modifications: H3R2me2s H3K4me1, binder concentration: 500 nM",0.0162 ± 0.0009
same,peptide microarray binding signal,"[2]; peptide modifications: H3R2me2s H3K4me1, binder concentration: 10 nM",0.00573 ± 0.00037
same,peptide microarray binding signal,"[2]; peptide modifications: H3R2me2s H3K4me1, binder concentration: 100 nM",0.0481 ± 0.011
same,peptide microarray binding signal,[3]; [19],0.0368 ± 0.009
same,peptide microarray binding signal,[3]; [20],0.0228 ± 0.00057
same,peptide microarray binding signal,[4]; [19],0.00405 ± 0.0004
same,peptide microarray binding signal,[4]; [20],0.00329 ± 0.00019
B9,peptide microarray binding signal,"[1]; peptide modifications: H3R2me2s H3K4me2, binder concentration: 50 nM",0.00476 ± 0.00032
same,peptide microarray binding signal,"[1]; peptide modifications: H3R2me2s H3K4me2, binder concentration: 500 nM",0.00814 ± 0.00041
same,peptide microarray binding signal,"[2]; peptide modifications: H3R2me2s H3K4me2, binder concentration: 10 nM",0.00967 ± 0.00038
same,peptide microarray binding signal,"[2]; peptide modifications: H3R2me2s H3K4me2, binder concentration: 100 nM",0.0142 ± 0.0012
same,peptide microarray binding signal,[3]; [21],0.0186 ± 0.0024
same,peptide microarray binding signal,[3]; [22],0.01061 ± 5.4e-05
same,peptide microarray binding signal,[4]; [21],0.00287 ± 0.00041
same,peptide microarray binding signal,[4]; [22],0.00225 ± 0.00017
B10,peptide microarray binding signal,"[1]; peptide modifications: H3R2me2s H3K4me3, binder concentration: 50 nM",0.00893 ± 9.3e-05
same,peptide microarray binding signal,"[1]; peptide modifications: H3R2me2s H3K4me3, binder concentration: 500 nM",0.0273 ± 0.0066
same,peptide microarray binding signal,"[2]; peptide modifications: H3R2me2s H3K4me3, binder concentration: 10 nM",0.0555 ± 0.0092
same,peptide microarray binding signal,"[2]; peptide modifications: H3R2me2s H3K4me3, binder concentration: 100 nM",0.0641 ± 0.027
same,peptide microarray binding signal,[3]; [23],0.674 ± 0.053
same,peptide microarray binding signal,[3]; [24],0.326 ± 0.034
same,peptide microarray binding signal,[4]; [23],0.228 ± 0.057
same,peptide microarray binding signal,[4]; [24],0.113 ± 0.034
